High-throughput results: PubChem, National Center for Advancing Translational Sciences (NCATS)
Compounds with a hit are over-represented: about 19% of the library has one in this group of screens.
TDP1 cell CPT: qHTS for Inhibitors of human tyrosyl-DNA phosphodiesterase 1 (TDP1): qHTS in cells in presence of CPT | chicken DT40 Tdp1-/-;hTDP1 cells + 20 nM CPT, ATP luminescence, 48 h | hit rate 12% among 420,000 | AID 686979, 2013 | Potency, µM (doses to about 46.2 µM), for the others: top-dose activity change, negative = growth inhibition, actives largely listed as inhibitors; further: potency means the concentration at half of the fitted maximal effect; nearly all actives have a fitted effect of over 55% in size
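Chicken DT40 Tdp1-/- cells stably complemented with human TDP1 were seeded at 400 cells/well in medium containing 20 nM camptothecin, exposed to pin-transferred compounds, and grown at 37 °C for at least 48 hr. Viability was read as ATP luminescence.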
HT1080 IDH1KD tx: qHTS for induction of synthetic lethality in tumor cells producing 2HG: qHTS for the HT-1080-IDH1KD cell line; HT-1080 IDH1 knockdown viability, ATP luminescence, 48 h; Potency, µM (top dose mostly 46.1 µM), for inactives: at the top dose activity, negative = toxicity, most hits filed as cytotoxic; hit rate 2% among 360,000; AID 686971, 2013;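 further: potency means the concentration at half of the fitted maximal effect; 0% = DMSO wells and -100% = cell-free medium wells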
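CellTiter-Glo luminescence after 48 h compound exposure at 37 degrees C of IDH1-knockdown HT-1080 cells in 5% FBS RPMI. %Activity scaled between DMSO wells and cell-free media wells, with curves fitted and assigned curve classes.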
HT1080-NT tox: qHTS for induction of synthetic lethality in tumor cells producing 2HG: qHTS for the HT-1080-NT fibrosarcoma cell line; HT-1080-NT fibrosarcoma viability, CellTiter-Glo ATP luminescence, 48 h; Potency, µM (highest dose often 46.1 µM), inactives show at the highest dose activity, negative = less viability, actives largely listed as cytotoxic; hit rate 1.6% among 360,000; AID 686970, 2013;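 further: NT is the 2HG producing partner of a matched IDH1 knockdown line; potency means the concentration at half of the fitted maximal effect; 0% = DMSO-treated cells and -100% = media-only wells without cells; nearly all actives have a fitted effect of over 55% in size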
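Read-out is CellTiter-Glo luminescence after 10 minutes at room temperature, following 48 hours' compound treatment of HT-1080-NT cells (750 cells/well, RPMI, 5% FBS, 37 degrees C).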
IL-1B inflam inh: qHTS for Inhibitors of Inflammasome Signaling: IL-1-beta AlphaLISA Primary Screen; activity change, % at 57.5 µM; hit rate 4.7% among 360,000; THP-1 LPS/ATP IL-1B secretion, AlphaLISA, 16 h; stronger effect = lower value; in the data active means activity change below about -50%; inconclusive means mostly about -30% to -49%
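Secreted IL-1B measured by AlphaLISA bead assay after 16 h compound exposure of THP-1 cells; compounds (final up to 57.5 uM) added 1 h before LPS (250 ng/mL) and ATP (1.25 mM) stimulation; lower signal means less secretion.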
TDP1 cell noCPT: qHTS for Inhibitors of human tyrosyl-DNA phosphodiesterase 1 (TDP1): qHTS in cells in absence of CPT; DT40 Tdp1-/- hTDP1 cells, no CPT, ATP luminescence, 48 h; Potency, µM (series often up to 46.2 µM), for the others: top-dose activity change, negative = growth inhibition, usual class: inhibitors; hit rate 15% among 420,000; further: potency means the concentration at half of the fitted maximal effect; nearly all actives have a fitted effect of over 55% in size
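Compound effects on proliferation are scored in DT40 Tdp1-/-;hTDP1 cells in the absence of CPT. ATP levels (CellTiter-Glo luminescence) are recorded after a ≥48 hr, 37 °C incubation.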
Active calls of the source: *; u = inconclusive; x = no result given; [ ] = dose if it differs, or a comment. Unless noted, the call rests on the fitted dose curve; in most records, active means well fitted curve in the direction sought with a large enough effect; inconclusive means small, poorly fitted or top-dose-only effect, or another doubt; inactive means no such curve, though single readings can be large; an effect the other way counts as inactive or inconclusive. Unless noted, on the % scale 0 is the no-effect control and ±100 the full control effect.

SMILES	TDP1 cell CPT	HT1080 IDH1KD tx	HT1080-NT tox	IL-1B inflam inh	TDP1 cell noCPT
O=C(CC(c1cccs1)N1Cc2ccccc2C1=O)Nc1ccc(F)c(Cl)c1 (configuration not stated)	-32%	x	x	x	u
O=C(NCc1ccccc1)C12CC3CC(CC(C3)C1)C2	-2%	15%	3%	-10	-14%
COc1ccc(-n2nnnc2SCC(=O)c2ccc3c(c2)OCCO3)c(OC)c1	u	23%	7%	-2	13µM*
CC(C)C[C@H]1CNC(=O)C(=O)N1C[C@@H]1CCCN1C[C@H](Cc1ccccc1)N1C[C@H](Cc2ccccc2)N(CCc2ccccc2)C(=O)C1=O	u	17%	13%	u	u
Fc1ccc(-c2cc3nc(-c4ccccc4)cc(N4CCN(CCN5CCOCC5)CC4)n3n2)cc1	12µM*	11%	1%	-74*	7.3µM*
Cn1c2c(c(=O)n(C)c1=O)C(c1ccccc1OC(F)F)C1=C(CCCC1=O)N2 (configuration not stated)	-63%	1%	-1%	40	1%
O=C(NCC1CC1)C1(C(F)(F)F)CC(CCCO)CCCO1 (configuration not stated)	-4%	13%	0%	17	5%
O=c1cc(CN2CCN(C/C=C/c3ccccc3)CC2)c2cc(O)ccc2o1	u	u	26µM*	-54*	u
COc1ccc(NC(=O)c2oc3ccccc3c2NC(=O)Cc2coc3ccc(C)cc23)cc1	-24%	x	x	x	u
CCc1cccc(C)c1NC(=O)C(CC)n1nc(C)c2c(C)n(-c3ccccc3)nc2c1=O (configuration not stated)	-21%	x	x	x	-23%
O=c1cc(-c2cc3ccccc3oc2=O)c2ccc(O)cc2o1	2%[9.04 µM]	x	x	x	u
COc1cc2ccccc2cc1C(=O)N1CCN(c2nc3c(F)cccc3s2)CC1	21µM*	x	x	x	16µM*
COc1ccc(C(=O)N2CCCC(Nc3ccc(C(C)C)cc3)C2)c(OC)n1 (configuration not stated)	u	3%	0%	13	23µM*
COc1ccc(-c2ccnc(-n3ncc(C(=O)NCc4ccon4)c3C3CC3)n2)cc1F	u	x	x	x	23µM*
COCCN(C(=O)COC(=O)Cc1cccc(OC)c1)c1c(N)n(CC(C)C)c(=O)[nH]c1=O	10%	15%	-3%	-10	-18%
COc1cc(-c2cc(NC(C)=O)c3ncc(-c4cc(OC)c(OC)c(OC)c4)n3c2)cc(OC)c1OC	8.2µM*	13µM*	23µM*	-1	7.3µM*
Cc1cc(N2CCN(c3ccc([N+](=O)[O-])c4cccnc34)CC2)c2ccccc2n1	8.2µM*	u	u	-94*	5.8µM*
Cc1ccccc1OCc1nc(-c2ccc(NC(=O)c3ccc4c(c3)OCO4)cc2)no1	u	21µM*	21µM*	13	23µM*
COc1ccc(CCNC(=O)c2coc(=O)c(Br)c2)cc1	0.65µM*	u	u	0	1.3µM*
Cc1oc(-c2ccccc2Cl)nc1CN1CCCC1c1ccc(F)cc1 (configuration not stated)	u	-5%	0%	11	-36%
COc1ccc(CCC(=O)Nc2nnc(C)s2)cc1	u	8%	23%	x	-20%
O=C(CCN1C(=O)c2ccccc2C1=O)Nc1cccnc1	5%	14%	20%	-6	1%
Cc1ccc(S(=O)(=O)c2cc3c(=O)n4ccccc4nc3n(Cc3ccco3)c2=N)cc1C	u	4%	2%	-24	u
O=C1c2cccc3c(O)ccc(c23)C(=O)N1Cc1ccccc1	u	u	u	57	u
